Results published in PubChem BioAssay (NCI).
The panel holds about 83,000 compounds, 20% with a hit somewhere; the sample as a whole holds those more often.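 Cell lines were cultured in 96-well plates, exposed to a single compound concentration, and assessed for percent growth 48 hours later.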 The source made the active and inactive calls. The calls were made as follows: active = growth percent below 10; inactive = the rest.

What was measured:
Assay in all cases: NCI-60 one-dose screen, 48 h (100 = growth as untreated, 0 = no growth, -100 = all killed)
Settings in all cases: 10 µM unless noted
[1] = test system: DU-145 prostate
[2] = test system: K-562 leukemia
[3] = test system: MALME-3M melanoma
[4] = test system: MDA-MB-231 breast
[5] = test system: RXF 393 renal
[6] = test system: SF-268 CNS
[7] = test system: SF-295 CNS
[8] = test system: SF-539 CNS
[9] = test system: UACC-257 melanoma
[10] = test system: M14 melanoma
[11] = test system: HCT-15 colon
[12] = test system: HT29 colon
[13] = test system: SNB-75 CNS
[14] = test system: SNB-19 CNS
[15] = test system: U251 CNS
[16] = test system: PC-3 prostate
[17] = test system: SK-MEL-5 melanoma
[18] = test system: UACC-62 melanoma
[19] = test system: LOX IMVI melanoma
[20] = test system: SK-MEL-28 melanoma

Measured: growth

Cc1nn(-c2ccccc2)c(Oc2ccc(Cl)cc2)c1/C=N\N=c1/sc2ccccc2n1C
inactive: [1] 108% | [2] 81% | [3] 98.2% | [4] 79% | [5] 94.2% | [6] 79.6% | [7] 101% | [8] 107% | [9] 91.9% | [10] 87.4% | [11] 77.4% | [12] 84.8% | [13] 74.4% | [14] 99.1% | [15] 86.9% | [16] 62.3% | [17] 93.3% | [18] 70.8% | [19] 93.3% | [20] 110%

Cc1ccc(S(=O)(=O)n2cc(CNc3ccc(N4CCOCC4=O)cc3)c3ccccc32)cc1
active: [5] -8.02%
inactive: [1] 67.6% | [2] 82.4% | [3] 62.9% | [4] 87.8% | [6] 89.4% | [7] 88.7% | [8] 96.8% | [9] 86.6% | [10] 93.3% | [11] 74.7% | [12] 89.1% | [13] 73.4% | [14] 97.7% | [15] 95.1% | [16] 89.6% | [17] 93% | [18] 78.2% | [19] 87.2% | [20] 101%

Cc1nc2c(c(N3CCCc4ccccc43)n1)CCC2
inactive: [3] 54.2% | [4] 18.1% | [5] 33% | [6] 16.9% | [9] 26.3% | [13] 20.4% | [14] 40% | [16] 12.8% | [18] 24.3% | [19] 21.2% | [20] 60.4%
active: [1] -8.95% | [2] 4.8% | [7] 9.59% | [8] 1.1% | [10] -17.6% | [11] 4.84% | [12] 3.44% | [15] 7.57% | [17] -49%

O=c1c2c3c(sc2n2c(-c4cc(-c5ccccc5)nn4-c4ccccc4)nnc2n1Cc1ccccc1)CCCC3
inactive: [1] 107% | [2] 27.1% | [3] 123% | [4] 94.2% | [5] 90% | [6] 89.2% | [8] 112% | [9] 106% | [10] 92.4% | [11] 91.3% | [12] 88.6% | [13] 92.3% | [14] 89.6% | [15] 70.3% | [16] 69.1% | [17] 129% | [18] 103% | [19] 92.9% | [20] 111%
active: [7] 5.76%

CCCCNC(=O)Oc1ccc2c(=O)c3sc4c(=O)c5ccccc5c(=O)c4c3c(=O)c2c1
active: [1] -98.5% | [2] -34.3% | [3] -98% | [4] -22.2% | [5] -87.1% | [6] -48.1% | [7] -98.1% | [8] -96.6% | [9] -95.7% | [10] -77.6% | [11] -84% | [12] -41.6% | [13] -98.3% | [14] -93.6% | [15] -73% | [16] -15.5% | [17] -96.9% | [18] -75% | [19] -72.9% | [20] -73.3%

COc1ccc(S(=O)(=O)NCCNc2nccc(-c3c(-c4cccc(F)c4)nc4sccn34)n2)cc1
active: [13] -0.29% | [17] 9.62%
inactive: [1] 48.3% | [2] 23% | [3] 49.1% | [4] 61.4% | [5] 28.8% | [6] 35.4% | [7] 58.5% | [8] 77.4% | [9] 66.7% | [10] 38.4% | [11] 23.4% | [12] 23.9% | [14] 58.3% | [15] 52.5% | [16] 29.4% | [18] 39% | [19] 32.9% | [20] 60%

Cc1cc(NCc2cc(Nc3ccnc4cc(Cl)ccc34)ccc2F)nc(N2CCN(C)CC2)n1
inactive: [1] 23.4% | [6] 12.6% | [14] 29.7% | [16] 21.5%
active: [2] -37.2% | [3] -68.3% | [4] -43.9% | [5] -27.1% | [7] -60.9% | [8] -75.3% | [9] -59.7% | [10] -73.1% | [11] -42.9% | [12] -24.5% | [13] -50.9% | [15] -28.2% | [17] -98% | [18] -63.8% | [19] -86.6% | [20] -70%

CC(=O)[C@@H]1CC[C@]2(COS(=O)(=O)c3ccc(C)cc3)CC[C@]3(C)[C@H](CC[C@@H]4[C@@]5(C)CCCNC(C)(C)[C@@H]5CC[C@]43C)[C@@H]12
active: [2] 2.27% | [12] 2.18%
inactive: [1] 86.6% | [3] 88.1% | [4] 96.4% | [5] 63.9% | [6] 73.2% | [7] 101% | [8] 77.4% | [9] 49.9% | [10] 79% | [11] 32% | [13] 83.2% | [14] 91.7% | [15] 61.8% | [16] 56.8% | [17] 76.2% | [18] 58.9% | [19] 14% | [20] 85.6%

Cc1ccc(-n2c(-c3ccccc3)c(-c3ccccc3)c3c(SCC(=O)n4[nH]c(N)cc4=O)ncnc32)cc1
inactive: [1] 108% | [2] 77.1% | [3] 97.6% | [4] 83.3% | [5] 96.6% | [6] 107% | [7] 89.3% | [8] 96% | [9] 94.1% | [10] 94.3% | [11] 101% | [12] 94% | [13] 97.1% | [14] 91.8% | [15] 87% | [16] 79.4% | [17] 87.3% | [18] 77.4% | [19] 97.7% | [20] 101%

N#Cc1c(-c2ccccc2)cc(-c2ccc(Nc3nc(Nc4ccc(F)cc4)nc(Nc4ccc(F)cc4)n3)cc2)nc1N
inactive: [1] 106% | [2] 88.8% | [3] 80.6% | [4] 73.2% | [5] 53.6% | [6] 96.1% | [7] 65% | [8] 94.5% | [9] 104% | [10] 108% | [11] 100% | [12] 94.1% | [13] 87.1% | [14] 91.7% | [15] 92% | [16] 75.8% | [17] 92% | [18] 98.6% | [19] 95.5% | [20] 90.1%

Nc1nc(N)c2c(n1)NC(c1ccccc1)C1CCc3ccccc3C1=N2 (stereo not given)
active: [17] -23.3%
inactive: [1] 49.1% | [2] 12.1% | [3] 15.3% | [4] 64.6% | [5] 84.7% | [6] 62.7% | [7] 17% | [8] 47.8% | [9] 19.7% | [10] 53.2% | [11] 39% | [12] 27.9% | [13] 54.7% | [14] 67.2% | [15] 37.1% | [16] 40.8% | [18] 49.3% | [19] 44.5% | [20] 76.4%

COc1ccc(/C=C/c2c(C(=O)/C=C/c3ccc(F)cc3)c(C)nc3ccccc23)cc1
inactive: [1] 35.8% | [2] 10.3% | [3] 83.6% | [4] 54.8% | [5] 55.5% | [6] 69.3% | [7] 62.4% | [8] 81.5% | [9] 66.6% | [10] 65% | [11] 10.8% | [12] 23.6% | [13] 52.1% | [14] 60.9% | [15] 49.6% | [16] 41.7% | [17] 63.4% | [18] 46.8% | [19] 19.7% | [20] 55.3%

N/C(=N\c1nc2ccccc2s1)NC(=O)Nc1cccc(Cl)c1
inactive: [1] 52.4% | [2] 13.9% | [3] 42.6% | [4] 59.4% | [5] 68.6% | [6] 55.9% | [7] 40% | [9] 48.9% | [10] 10.3% | [11] 17.9% | [12] 10.2% | [13] 13.7% | [14] 42.2% | [15] 26.1% | [16] 42.4% | [17] 32.3% | [18] 25.8% | [19] 38.9% | [20] 60.1%
active: [8] 2.83%

CN1CCN(CCCOc2ccc3nc(Nc4ccc(F)c(F)c4)ccc3c2)CC1
active: [2] -30.3% | [3] 3.13% | [4] -31.6% | [7] -51.4% | [9] -52.9% | [10] -53.1% | [11] -29.3% | [12] -36.2% | [17] -6.85% | [18] -67.1% | [19] -89.5% | [20] -67.4%
inactive: [1] 39.9% | [5] 48.6% | [6] 46.5% | [8] 14.3% | [13] 24.3% | [14] 26.5% | [15] 13.7% | [16] 22.5%

CCOC(=O)c1csc(NC(=O)COc2cccc(/C=C3\Oc4cc(OC)ccc4C3=O)c2)n1
inactive: [1] 102% | [2] 52.1% | [3] 109% | [4] 67.9% | [5] 114% | [6] 109% | [7] 121% | [8] 106% | [9] 91.7% | [10] 111% | [11] 79.2% | [12] 101% | [13] 78.4% | [14] 83.4% | [15] 79.2% | [16] 78.3% | [17] 98.5% | [18] 79% | [19] 66.7% | [20] 119%
